From PubChem BioAssay
In the library only some 1.5% were active in any assay of this set; here they are far more common.
RAD54 inh: blocks human RAD54 Holliday junction branch migration; Q92698; AID 602329; actives 0.14% (n = 360,000); inhibition, % at 10.4 µM; FAM/BHQ fluorescence;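 active = mean normalized replicate activity at least 40 and at least half of replicates scoring 40 or more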;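 note: 0% = median of neutral control wells and 100% = median of positive control wells; inhibitors cause a drop in the FAM fluorescence signal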
N-glyco inh: N-linked glycosylation inhibition | D54 ERlucT glycosylation luciferase reporter, 24 h; percent of 100 nM tunicamycin response | reporter increase, % at 12.5 µM | actives 0.23% (n = 360,000) | AID 588692;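 active = mean luciferase reporter signal, scaled so untreated is 0 and the glycosylation-blocking control 100, at or above a set limit in every replicate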;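 note: luciferase carries N-glycosylation sites so blocking glycosylation raises the light; 0% = median of neutral control wells and 100% = median of 100 nM tunicamycin wells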
CFTR F508del cor: CFTR F508del correction in bronchial cells; CFBE cells, YFP halide quenching; stimulated with forskolin plus potentiator P3; % fluorescence drop versus neutral controls; actives 0.36% (n = 350,000); activity (quench increase), % at 7.58 µM;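 active = mean added fluorescence quench of at least 8% versus neutral control, with both replicates also reaching 8%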;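 note: cells transiently co-express mutant CFTR-F508del with the halide-sensitive YFP; corrector assay measuring rescue of mutant channel to the surface after 24 h compound exposure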
RAD52 anneal inh: RAD52 (human) annealing inhibition; P43351; recombinant RAD52 DNA annealing, FRET fluorescence; inhibition, % at 18.7 µM; actives 0.46% (n = 360,000); AID 651710;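 active = every replicate showing at least 50% inhibition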
Target sequence (P43351 whole entry, looked up): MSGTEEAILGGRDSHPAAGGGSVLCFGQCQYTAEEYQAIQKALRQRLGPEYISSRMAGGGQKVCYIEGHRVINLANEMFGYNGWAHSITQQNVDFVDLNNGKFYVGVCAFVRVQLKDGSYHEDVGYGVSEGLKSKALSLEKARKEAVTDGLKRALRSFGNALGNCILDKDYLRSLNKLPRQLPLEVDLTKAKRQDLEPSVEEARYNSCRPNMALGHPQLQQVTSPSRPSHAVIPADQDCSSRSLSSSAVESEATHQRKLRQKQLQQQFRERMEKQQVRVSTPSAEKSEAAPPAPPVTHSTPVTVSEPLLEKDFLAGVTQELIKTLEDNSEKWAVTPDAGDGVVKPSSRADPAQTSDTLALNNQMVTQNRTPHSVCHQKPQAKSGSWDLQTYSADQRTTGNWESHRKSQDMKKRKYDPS
dFosB act-1: enhances mouse delta FosB homodimer DNA binding. purified delta FosB, TAMRA-CDK5 oligo fluorescence polarization; percent of positive-control signal above neutral wells. activation, % at 25 µM. actives 0.99% (n = 340,000). AID 493131;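 active = mean activation above about 17%, with every replicate also reaching it, limit read from the data, passing the limit was not always enough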
PvdQ inh: blocks Pseudomonas aeruginosa PvdQ acylase activity; purified PvdQ acylase, fluorescence plate reader; inhibition, % at 10 µM; actives 0.063% (n = 340,000); AID 488965; in the data active = inhibition above about 30%, passing the limit was not always enough;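 note: 0% = vehicle neutral wells and 100% = reference inhibitor wells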
dFosB act-2: delta FosB (mouse) homodimer activation; shares compounds with dFosB act-1; purified delta FosB, TAMRA-CDK5 oligo fluorescence polarization; normalised: neutral wells 0, positive control 100; activation, % at 24.9 µM; 2,400 tested, under 10 active; AID 588690;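 active = highest replicate activation at or above 34% and every replicate reaching that threshold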;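 note: higher polarization means more probe DNA bound by delta FosB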
* marks the source's active call; other numbers are inactive results; / = not tested or not shown.

SMILES	RAD54 inh	N-glyco inh	CFTR F508del cor	RAD52 anneal inh	dFosB act-1	PvdQ inh	dFosB act-2
CO[C@@H](CN(C)S(=O)(=O)c1ccc(Cl)cc1)[C@@H](C)CN(Cc1ccccc1Cl)[C@@H](C)CO	5	/	-2	-8	/	/	/
CCC(C)NC(=O)Cn1c(=O)n(CCCC(=O)NCc2ccccc2Cl)c(=O)c2ccccc21 (stereo unspecified)	0	0	/	/	20*	-12	-1
O=C(CSc1nnc(NC(=O)C2CC2)s1)Nc1cccc(F)c1	-3	0	-1	-25	28*	2	-1
O=C(Nc1ncc(Cc2ccccc2Cl)s1)c1ccc(-c2cccc([N+](=O)[O-])c2)o1	4	-4	/	/	22*	-3	4
Cc1ccc(NC(=O)c2cc(-c3ccccc3O)n[nH]2)cc1Cl	-31	1	-1	-10	41*	-10	-7
C[C@H](CO)N1C[C@H](C)[C@@H](CN(C)C(=O)Nc2ccc(C(F)(F)F)cc2)Oc2ccc(NC(=O)Nc3ccc(C(F)(F)F)cc3)cc2CC1=O	3	/	-2	14	/	/	/
C/C(N)=C(/C#N)C(=O)CSc1nc2ccccc2c(=O)n1Cc1ccc(C)cc1	/	-1	0	-14	21*	-1	5
COc1cc(C2C(C#N)=C(N)Oc3cc(C)n(CCc4ccccc4)c(=O)c32)cc2c1OCO2 (stereo unspecified)	3	-1	/	/	68*	4	0
CCOC(=O)N1CCN(S(=O)(=O)c2ccc(C(=O)Nc3nc4ccccc4s3)cc2)CC1	7	-2	-1	-9	23*	-4	0
CC(C)NC(=O)N1Cc2cc(C(=O)NC3CCCCC3)nc(-c3cccc(-c4cccnc4)c3)c2[C@H]1CCO	/	/	1	17	/	/	/
O=C(Cn1c(=O)oc2cc(S(=O)(=O)N3CCCC3)ccc21)NC1CCCc2ccccc21 (stereo unspecified)	-3	-4	-1	-6	26*	-16	3
O=C(C[C@H]1C[C@@H]2c3cc(NC(=O)Nc4ccc(F)cc4)ccc3O[C@@H]2[C@@H](CO)O1)NC1CCCCC1	10	/	0	/	/	/	/
Cc1nn2c(COc3ccc(NC(=O)C(C)C)cc3)nnc2c2ccccc12	8	2	4	1	-24	-9	/
Cc1cc(C)c(NC(=O)CSc2nc3ncc(Br)cc3[nH]2)c(C)c1	-7	3	0	-26	30*	2	-1
C(=N\Nc1nc2ccccc2[nH]1)/c1ccccn1	/	-20	0	-22	-1	-6	/
O=S(=O)(c1cccs1)N1CCCCN2[C@H](C1)[C@H](c1ccc(C3=CCCC3)cc1)[C@@H]2CO	-9	/	-3	-16	/	/	/
O=C(NNC(=O)c1cc(Br)c(Br)s1)c1csc(N2CCOCC2)n1	/	0	-3	-11	44*	-6	1
O=C(C[C@@H]1C[C@@H]2c3cc(NC(=O)C4CCC4)ccc3O[C@@H]2[C@H](CO)O1)NCCc1ccccc1	15	/	-3	16	/	/	/
COc1ccccc1S(=O)(=O)N1CC[C@@H]2[C@H]1c1cc(-c3ccccc3)ccc1N(C)[C@H]2CO	5	/	0	10	/	/	/
CC(=O)Nc1ccc2c(O)cc(S(=O)(=O)O)cc2c1	-4	0	2	-38	-4	-2	/
C[C@H](CO)N1C[C@H](C)[C@@H](CN(C)Cc2ccc(C(=O)O)cc2)OCCCC[C@H](C)Oc2ccc(NS(=O)(=O)c3ccc(Cl)cc3)cc2C1=O	-6	/	-1	14	/	/	/
O=C(COC(=O)c1ccc2ncsc2c1)NCc1ccccc1Cl	-1	2	0	-7	24*	-14	-6
Cc1ccc2nc(-c3ccc(NC(=O)CSc4ccccc4)cc3)[nH]c2c1	0	-3	/	/	25*	-9	5
O=C(C1CCOCC1)N1[C@H](CO)[C@H](c2ccccc2)C12CN(Cc1cncnc1)C2	/	/	4	-15	/	/	/
CC(C)NC(=O)N(C)C[C@H]1Oc2ncc(-c3cncnc3)cc2C(=O)N([C@H](C)CO)C[C@@H]1C	/	/	4	/	/	/	/
O=C(C[C@@H]1C[C@@H]2c3cc(NS(=O)(=O)c4ccc(F)cc4)ccc3O[C@@H]2[C@@H](CO)O1)NCc1ccccc1F	4	/	6	-2	/	/	/
O=C(Nc1ccc(F)c(Cl)c1)Nc1ccc(Cl)cn1	/	-4	/	/	39*	-7	2
